We go through 40 compounds from PubChem BioAssay (Tox21).

Results filed as inconclusive are left out. Where a call stands in place of a potency, no number is given. Values without a mark were called inactive. Active and inactive are the calls of the source. The call rests on the fitted dose curve; in most records, active means well fitted cell-killing curve with a large enough effect in the repeat runs; inconclusive means weak or mixed curves, or effect the other way; inactive means no such curve, though single readings can be large or run the other way.
Potency means the concentration at half of the fitted maximal effect.

The assay can be described thus: qHTS assay to identify small molecule antagonists of the sonic hedgehog signaling (Shh) pathway - cell viability counter screen (AID 1259367). Further: nearly all actives have a fitted effect of over 55% in size. The following applies: NIH/3T3 Gli1-Luc viability, CellTiter-Fluor, 24 h; series mostly up to 92.4 µM. The text has this: National Center for Advancing Translational Sciences [NCATS]
NIH Chemical Genomics Center [NCGC]
U.S. Environmental Protection Agency [EPA]
National Institutes of Environmental Health Sciences [NIEHS]
National Toxicology Program [NTP]
U.S. Food and Drug Administration [FDA]
The sonic hedgehog (Shh) pathway is essential for normal embryonic development. Dysregulation of the Shh pathway can cause severe developmental defects in organs. Therefore chemicals that interfere with the pathway are potential developmental toxicants. A cell line designated 3T3Gli1-Luc (DMB/OARSA/CFSAN/FDA, Laurel, MD), a NIH/3T3 derived clone containing stably integrated Gli1-Luc reporter is used to detect chemical interference of the Shh pathway, by changes in the expression of the firefly Luc gene under the control of the Gli1 transcriptional response element. This cell line was used to screen Tox21 libraries for identifying and prioritizing the potential developmental toxicants that interfere Shh pathway. Conditioned medium-stimulated mode was used to screen for chemicals inhibiting Shh signaling. The cytotoxicity of the compounds was tested in parallel by measuring the cell viability using CellTiter-Fluor assay system (Promega, Madison, WI) in the same wells.
Tox21 Assay Protocol Summary:
3T3 Gli1-Luc cells were dispensed at 2,000 per well in 5uL of culture medium into white solid bottom 1536-well plates (Greiner Bio-One, Monroe, NC) using a Multidrop Combi (Thermo Scientific, Waltham, MA) dispenser. The assay plates were incubated at 37 C and 5% CO2 for 4hr, and then 23nL of compounds dissolved in DMSO and positive control were transferred using a Pintool station (Wako, San Diego, CA). The compound transfer was followed by the addition of 1ul conditioned medium or assay buffer using two separate tips of Flying Reagent Dispenser (FRD, Aurora Discovery, San Diego, CA). The assay plates were incubated at 37C and 5% CO2 for 24hr. For viability read, after 23hr of compound treatment, 1uL of CellTiter-Fluor reagent (Promega Corporation, Madison, WI) was added to each well of the assay plates using Flying Reagent Dispenser (FRD, Aurora Discovery, San Diego, CA) and incubated the assay plates at 37C for 1hr. The fluorescence signal was quantified using a ViewLux plate reader (Perkin Elmer, Shelton, CT).
(qHTS replaces the single test concentration by a dilution series.)
`COC(=O)c1sccc1S(N)(=O)=O`: the Potency result is “inactive”.
The same measure, in the same setting: in the case of `CC(=O)OCCC(C)CC(C)(C)C` (stereo not given) it was “inactive”; in that of `COC1CCC=CO1` (stereo not given), “inactive”.
Still for that read-out and setting: in the case of `CC1CCc2nccnc21` (stereo not given) it was “inactive”.
In the case of `CCCCCCCCCCCCCOC(=O)CCSCCC(=O)OCCCCCCCCCCCCC`, the viability change, negative = cytotoxic is -3.37% [at 19 µM].
With `O=C(O)c1cccc(C[C@@H]2COc3ccc(OCc4nc5cc(F)ccc5s4)cc3[C@@H]2O)c1`, the Potency result is “inactive”.
Still for that read-out and setting: with `CC/C=C\C/C=C\C/C=C\CCCCCCCC(=O)OCC` the entry was “inactive”; with `CC(=O)C(=O)CC(C)C`, “inactive”.
On to `CCCCCCCCCCCC(=O)OCC(O)CO` (stereo not given), for which the Potency result was “inactive”.
Same read-out and setting: in the case of `CC(C)(C)C(O)/C=C/c1ccc2c(c1)OCO2` (stereo not given) it was “inactive”; in that of `CCN(CC)c1ccc(C(=C2C=CC(=[N+](CC)CC)C=C2)c2ccc(S(=O)(=O)O)cc2S(=O)(=O)[O-])cc1`, 17.2 µM (active); in that of `CC(CCc1ccc(O)cc1)NCCc1ccc(O)c(O)c1` (stereo not given), “inactive”.
The same measure, in the same setting: in the case of `Nc1c(Cl)cc(Cl)cc1[N+](=O)[O-]` it was “inactive”; in that of `CCNc1nc(N)nc(Cl)n1`, “inactive”.
On the same count and under the same terms, with `Cc1cn([C@H]2C[C@H](F)[C@@H](CO)O2)c(=O)[nH]c1=O` the entry was “inactive”.
With `Cc1c[nH]c2ccccc12`, the Potency result is “inactive”.
Still for that read-out and setting: with `Cc1ccc(Cl)cc1N` the entry was “inactive”.
Same read-out and setting: in the case of `CC(C)N=C=NC(C)C` it was “inactive”; in that of `Oc1cccc2[nH]ccc12`, “inactive”.
Same read-out and setting: in the case of `CC(C)(C)C1(CCc2ccc(Cl)cc2)CO1` (stereo not given) it was “inactive”.
With `O=C(O)/C=C/c1ccc(O)c(O)c1`, the Potency entry was “inactive”.
Turning to `C=CC(=O)NC(C)C`, the Potency result is “inactive”.
Consider `O=C(O)CO`, for which the Potency entry is “inactive”.
Consider `Cc1oc(=O)oc1COC(=O)[C@@H]1N2C(=O)[C@@H](NC(=O)[C@H](N)c3ccccc3)[C@H]2SC1(C)C`, for which the Potency result is “inactive”.
On the same count and under the same terms, with `ClC1=C(Cl)C1(Cl)Cl` the entry was “inactive”.
With `O=C(C(=O)c1ccco1)c1ccco1`, the Potency result is “inactive”.
Take `CC(C)(O)CCc1ccccc1`: the Potency entry was “inactive”.
`O=C(Oc1ccccc1)c1ccc2ccccc2c1O`: the Potency entry is “inactive”.
`C1CCCCC1`: the Potency result was “inactive”.
On the same count and under the same terms, with `NC(=O)CCCCC(N)=O` the entry was “inactive”.
With `O[C@@H](CNC[C@H](O)[C@H]1CCc2cc(F)ccc2O1)[C@@H]1CCc2cc(F)ccc2O1`, the Potency was 29.8 µM (active).
For the compound `COc1ccc2nc(S(=O)Cc3ncc(C)c(OC)c3C)[nH]c2c1` (stereo not given), the Potency result was “inactive”.
As to `FC(F)(F)C(F)(F)C(F)(F)C(F)(F)CCI`, the Potency entry is “inactive”.
The same measure, in the same setting: in the case of `CCOC(=O)N1CCC(Nc2ccc(Cl)cc2N)CC1` it was “inactive”.
Regarding `Nc1nc2ccc(OC(F)(F)F)cc2s1`, the Potency entry was “inactive”.
Same read-out and setting: in the case of `CCO[Si](C)(CCCOCC1CO1)OCC` (stereo not given) it was “inactive”.
As to `CC(C)COC(=O)COc1cc(Cl)c(Cl)cc1Cl`, the Potency entry was “inactive”.
Still for that read-out and setting: with `CCCCCCC(CO)CCCC` (stereo not given) the entry was “inactive”; with `CC(=O)Oc1cccc(O)c1`, “inactive”; with `Cc1ccc(NC(=O)N(C)C)cc1NC(=O)N(C)C`, “inactive”.
